Drawing on PubChem BioAssay AID624330 (Southern Research Specialized Biocontainment Screening …, 2012), this text covers inhibition for 104 compounds.

In all, about 340,000 compounds went through this assay and about 2,100 (0.62%) were called active. These entries were drawn from the full list. Measured potencies and affinities stand elsewhere. Unmarked numbers belong to inactive results.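 How the source made its calls: active means first-screen hits whose inhibition reached a set limit at any dose in the follow-up dose series; inconclusive means inhibition above the set first-screen limit but never retested; inactive means the rest.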 Square brackets hold non-standard residues; d marks the D form. Peptide text beside a SMILES is read from it. * marks the point of attachment. ξ: configuration not given here. Cbz = O=C(OCc1ccccc1)*; ξP = O=C(O)C1CCCN1

Rac GTPase-activating protein 1 (Homo sapiens), sequence (Q9H0H5 whole entry, looked up): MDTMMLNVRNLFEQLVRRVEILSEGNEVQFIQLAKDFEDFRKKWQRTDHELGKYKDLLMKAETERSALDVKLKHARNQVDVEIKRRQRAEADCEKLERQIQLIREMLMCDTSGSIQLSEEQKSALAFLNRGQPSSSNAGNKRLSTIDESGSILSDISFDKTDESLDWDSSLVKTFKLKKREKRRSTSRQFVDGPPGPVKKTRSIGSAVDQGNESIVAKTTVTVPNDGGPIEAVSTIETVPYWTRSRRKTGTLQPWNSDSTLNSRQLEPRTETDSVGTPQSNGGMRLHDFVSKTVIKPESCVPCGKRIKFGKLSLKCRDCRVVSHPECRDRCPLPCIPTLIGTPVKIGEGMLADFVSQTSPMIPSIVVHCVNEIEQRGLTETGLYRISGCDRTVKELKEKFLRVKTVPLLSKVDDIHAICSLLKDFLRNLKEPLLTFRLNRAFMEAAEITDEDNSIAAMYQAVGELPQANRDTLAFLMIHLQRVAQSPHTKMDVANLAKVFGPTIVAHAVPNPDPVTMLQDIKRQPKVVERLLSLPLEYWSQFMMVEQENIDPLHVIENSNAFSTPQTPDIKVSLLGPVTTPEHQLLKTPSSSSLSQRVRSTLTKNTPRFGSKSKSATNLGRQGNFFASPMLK

The assay has as its target Rac GTPase-activating protein 1 (Homo sapiens) (UniProt Q9H0H5). As to the kind of experiment: blockers of MgcRacGAP-driven Rac1 GTP hydrolysis – biochemical, ADP Hunter fluorescence, primary and confirmatory, confirmation (AID 624330).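 Further: fluorescence reports GDP produced by GAP-driven GTP hydrolysis.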 As to conditions: MgcRacGAP-stimulated Rac1 GTP hydrolysis, at 30 µM, stronger effect = higher value, GST-tagged Rac1 F28L mutant substrate.
In the case of `O=C(c1cccc(N2CCCC2=O)c1)N1CCN(c2ccccc2)CC1`, the inhibition is 10.3%. Consider `COCCN(C(=O)Cc1coc2cc(C)c(C)cc12)c1c(N)n(Cc2ccccc2)c(=O)[nH]c1=O`, for which the inhibition is 0.31%. Under `CCCC(C(=O)N(C)CC(=O)Nc1ccc(N2CCOCC2)cc1)c1ccccc1` (centres undefined) stands 7.2%.

Take `CCNC(=S)N(Cc1cc2c(C)ccc(C)c2[nH]c1=O)C1CCCC1`: the inhibition is 3.17%. Under `Cc1nc(C(=O)N2CCCC(Nc3ccc(C)c(C)c3)C2)cs1` (centres undefined) stands 13.6%; under `COc1ccc(NC2CCCN(C(=O)CSc3ccncc3)C2)cc1` (centres undefined), 31.3%; under `Cc1cc(C(=O)N2CCCC(Nc3ccccc3)C2)c2ccc(F)cc2n1` (centres undefined), 12.7%.

As to `COc1ccc(C(=O)N2CCCC(Nc3ccc(F)cc3)C2)c(OC)c1` (centres undefined), the inhibition is 5.24%. Consider `COc1ccc(NC2CCCN(C(=O)c3ccc4[nH]c(C)c(C)c4c3)C2)cc1OC` (centres undefined), for which the inhibition is 12.8%. Turning to `COc1ccc(NC2CCCN(C(=O)C3(C)CCCCC3)C2)cc1OC` (centres undefined), the inhibition was -45.5%. Regarding `COc1ccc(C(=O)N2CCCC(Nc3ccc(C)c(C)c3)C2)cc1` (centres undefined), the inhibition was 16.9%.

Regarding `CSc1nc(C(=O)N2CCCC(Nc3ccc(C)c(C)c3)C2)cs1` (centres undefined), the inhibition was 13.4%. The result for `CC(CC(=O)Nc1ccc(S(=O)(=O)N2CCOCC2)cc1)c1ccccc1` (centres undefined) reads 3.54%; that for `Cc1cc(Cl)ccc1NC(=S)N1CCN(C(=O)c2ccco2)CC1`, 5.96%; that for `Cc1ccc(S(=O)(=O)NN=Cc2c(O)ccc3ccccc23)cc1`, 11.4%. Under `O=C(NCCc1ccccc1)C1CCC(CNS(=O)(=O)c2ccc(F)cc2)CC1` (centres undefined) stands 6.44%; under `O=C(CSc1nnc(CNC(=O)c2ccco2)o1)Nc1ccc(F)cc1`, -2.84%. `Cc1ccc(N/C(CSC(N)=O)=N/S(=O)(=O)c2ccccc2)cc1`: the inhibition is 4.14%.

With `Cc1cc(C=O)c(C)n1-c1cc(C(F)(F)F)ccc1N1CCOCC1`, the inhibition is 5.1%.

Regarding `CCn1nc(C)cc1C(=O)N1CCCC(Nc2ccc(C(C)C)cc2)C1` (centres undefined), the inhibition is 9.28%. The result for `CCn1nc(CC(C)C)cc1C(=O)N1CCCC(Nc2ccc(F)cc2)C1` (centres undefined) reads 1.25%. The result for `CCN(CC)c1ccc(S(=O)(=O)N2CCOCC2)cc1NC(=O)C1CC1` reads 6.61%; that for `Cc1ncc(S(=O)(=O)C(C)(C)C)c(N)n1`, 4.93%; that for `O=C(COC(=O)/C=C/c1cccs1)NC(=O)Cc1ccccc1`, 9.86%. Regarding `Nc1ccccc1SC/C=C/CSc1ccccc1N`, the inhibition was 17.8%. For `Nc1ccccc1SCc1ccccc1`, the inhibition was 3.68%. In the case of `CC1(C)CC(=O)C2=C(C1)NC(=O)NC2c1ccc(Cl)cc1` (centres undefined), the inhibition was 9.51%. The result for `COc1ccc(NC(=O)C2CC(c3ccc(Cl)cc3)=NO2)cc1OC` (centres undefined) reads -3.14%.

As to `COC(=O)C1CCN(C(=O)Cn2nnc(-c3ccccc3)n2)CC1`, the inhibition was 5.24%. Under `CC(C)/C=C1\CC/C(=C\c2ccc(N(C)C)cc2)C1=O` stands 6.52%; under `CN(C)c1ccc(/C=C2\CCC/C(=C\c3ccccc3)C2=O)cc1`, 10.2%; under `Cc1ccc(S(=O)(=O)N2CCCCC2)cc1NC(=O)CSc1nnc(C2CC2)n1N`, 4.18%. In the case of `Cc1cc(C(=O)NCC(=O)OCC(=O)NCCc2ccccc2)ccc1[N+](=O)[O-]`, the inhibition is -1.11%.

On to `COc1ccc(F)cc1C(=O)C1CCCN(Cc2ccc3c(c2)OCCO3)C1` (centres undefined), for which the inhibition was 4.09%. In the case of `CC(C)NC(=O)C1CCN(Cc2cccc(OCc3ccccc3)c2)CC1`, the inhibition is 6.52%. Under `COc1ccc(-c2onc(C)c2-c2cnn(-c3ccccc3)c2)c(O)c1C` stands 5.03%; under `COc1ccc(-c2n[nH]c(C)c2-c2cnn(-c3ccccc3)c2)c(O)c1C`, 6.48%; under `CC(C)(C)NC(=O)COc1coc(CN2CCN(Cc3ccccc3)CC2)cc1=O`, -6.74%. For `Cc1ccc(OCC(=O)Nc2ccc(N3CCCC3)cc2)cc1C`, the inhibition is 7%. The result for `Cc1ccc(S(=O)(=O)N(C)C)cc1NC(=O)CN1CCN(Cc2ccccc2)CC1` reads 1.33%. Under `Cc1ccc(F)cc1NC(=O)CN1CCN(Cc2ccccc2)CC1` stands -0.43%. The result for `Cc1ccc(S(=O)(=O)N(C)C)cc1NC(=O)CN1CCCC1` reads 3.96%; that for `Cc1ccc(S(=O)(=O)N2CCOCC2)cc1NC(=O)CN1CCN(C)CC1`, 4%; that for `CCN(CC)c1ccc(S(=O)(=O)N2CCOCC2)cc1NC(=O)CSc1ccccc1`, 1.35%. Consider `CCN(CC)c1ccc(S(=O)(=O)N2CCOCC2)cc1NC(=O)CN1CCc2ccccc2C1`, for which the inhibition is 6.44%. The result for `Cc1ccc(OCCNC(=O)c2ccc(C)cc2)cc1` reads -0.09%; that for `CCN1C(=O)C(NC(C)=O)c2cc(Br)ccc21` (centres undefined), 1.35%; that for `CCOc1ccc(NC(=O)CN(C)C(=O)Cc2n[nH]c(=O)c3ccccc23)cc1OCC`, 3.38%. The result for `COc1ccccc1CN(C)C(=O)c1cccc(S(=O)(=O)N2CCCC2)c1` reads 5.67%; that for `Cc1cccc(C)c1Nc1n[nH]c(=S)s1`, 13.1%; that for `Cc1cc(C)c(Nc2n[nH]c(=S)s2)cc1C`, 29.6%.

`COc1ccccc1N1C(=O)S/C(=C\c2cc(C)n(C)c2C)C1=O`: the inhibition is -0.75%.

As to `N#Cc1ccc[n+](CC(=O)c2ccc(NC(=O)c3ccccc3)cc2)c1`, the inhibition was 3.28%. Take `c1cc2c3c(cccc3c1)NC1(CCCC1)N2`: the inhibition is -1.27%. The result for `c1cc2c3c(cccc3c1)NC1(CCC3(CC1)Nc1cccc4cccc(c14)N3)N2` reads 29.5%. For `COc1cc(OC)cc(N(C(=O)c2ccco2)C(C(=O)NC2CCCC2)c2ccc(N3CCOCC3)cc2)c1` (centres undefined), the inhibition was 3.31%. Take `O=C(NC1CCCC1)C(c1ccncc1)N(C(=O)Cc1cccs1)c1ccc(F)cc1` (centres undefined): the inhibition was -2.61%. With `ON=C1c2ccccc2-c2ccccc21`, the inhibition was 4.05%. The result for `ON=C1c2ccccc2-c2ccc(F)cc21` reads -0.77%.

For the compound `Nc1ccc2c(c1)C(=NO)c1ccccc1-2`, the inhibition was 14.6%. The result for `ON=C1c2ccccc2-c2ccc(Br)cc21` reads 0.43%. `COCCCNc1nc2nonc2nc1NCCSC`: the inhibition is -2.05%. For the compound `Cc1cc(SCc2ccc(Cl)c(Cl)c2)nc(=O)[nH]1`, the inhibition was 13.6%. The result for `CC(C)(C)C(=O)Nc1ccc(C(=O)N/N=C/C2CC3C=CC2C3)cc1` (centres undefined) reads 8.37%.

For the compound `COC(=O)CNC(=O)C1CCCN1C(=O)CNC(=O)OCc1ccccc1` (stereo not drawn) (Cbz-Gly-[ξP]-Gly-OMe), the inhibition was 7.71%. As for `CC(C)C(C)NC(=O)CN1C(=O)NC2(CCc3ccccc3C2)C1=O` (centres undefined), the inhibition was 2.87%. Under `CCC(=O)c1ccc(OCc2ccc(C(=O)c3ccccc3)cc2)cc1` stands 6.28%; under `COc1cccc(NC(=O)c2sc3nc4n(c(=O)c3c2C)CCC4)c1`, -4.45%; under `O=C(CCC1CCCC1)Nc1cccn(Cc2ccccc2Br)c1=O`, 2.13%.

As for `CCOC(=O)c1sc(=S)n(Cc2ccccc2)c1C`, the inhibition was 8.11%. Take `CCOC(=O)c1cc(C)n(Cc2ccccc2)c1C`: the inhibition was -2.73%. Under `Cc1noc(C)c1COc1ccccc1C(=O)NNC(=O)c1ccccc1` stands 11.8%; under `N#C/C(=N\Nc1cccc(F)c1)C(=N)N1CCCCCC1`, 15.4%; under `Cc1ccc(/C=N/N2C(=O)c3ccccc3NC2c2ccc(C)cc2)cc1` (centres undefined), 7.64%. The result for `O=C1c2ccccc2NC(c2ccccc2)N1/N=C/c1ccccc1` (centres undefined) reads 12.7%; that for `COc1ccc(Cn2nnnc2C(c2ccccn2)N2CCN(c3cc(Cl)ccc3C)CC2)cc1` (centres undefined), 3.5%. The result for `Cc1cccc(NC(=O)COC(=O)c2n[nH]c3ccccc23)c1C` reads 4.6%; that for `CCOC(=O)c1[nH]c2ccccc2c1N=CN(C)C`, 27.9%. Take `CCOC(=O)c1[nH]c2ccccc2c1NC(=O)C(C)(C)C`: the inhibition is 5.02%. As to `CCOC(=O)c1[nH]c2ccccc2c1N=CN(CC)CC`, the inhibition was 14.9%. The result for `CCOC(=O)c1[nH]c2ccccc2c1NC(=O)COC` reads 4.84%; that for `CCOC(=O)c1[nH]c(C)c(C(=O)Nc2ccccc2C)c1C`, 6.7%. Take `CCCC(=O)Nc1c(C(=O)OCC)[nH]c2ccccc12`: the inhibition was 4.51%. The result for `CCCCNC(=O)Nc1c(C(=O)OCC)[nH]c2ccccc12` reads 5.71%; that for `O=C(CCCn1c(=O)c2sccc2n(CC(=O)OCc2ccccc2)c1=O)NCc1ccco1`, 6.92%. Under `O=C(NCc1nnc2c(C(F)(F)F)cc(Cl)cn12)c1cccnc1` stands 9.23%; under `CC(OC(=O)Cc1ccsc1)C(=O)Nc1ccc(C(N)=O)cc1` (centres undefined), 2.18%; under `O=C(NC(=S)N(Cc1ccccc1)c1ccccn1)C1CCCCC1`, 7.13%. Under `COc1ccccc1NC(=O)NCc1ccccc1F` stands 5.13%. As to `O=C(c1ccccc1)N1CCCC(C(=O)N2CCCCCC2)C1` (centres undefined), the inhibition was -4.85%.

For the compound `CCCn1ccc2c(OCC(=O)Nc3ccc(NC(C)=O)cc3)cccc2c1=O`, the inhibition was -3.32%. On to `O=C(c1cc(Cl)ccc1OCc1ccccc1)N1CCOCC1`, for which the inhibition was 6.74%. As for `CC(Oc1ccccc1)C(=O)NNC(=O)c1ccccn1` (centres undefined), the inhibition is 3.78%. As to `COc1ccc([C@H]2CC(=O)C=C(c3ccccc3-c3ccccc3)C2)cc1`, the inhibition was 0.94%. The result for `CCCC/C(O)=C1\C(=O)CC(C)(C)CC1=Nc1ccc(OC)cc1` reads 3.47%; that for `O=C(Nc1ccc(F)cc1)Nc1nnc(Cc2ccccc2)s1`, 2.79%; that for `CCOc1cc(/C=N/NC(=O)COc2nc(C)cc(COC)c2C#N)ccc1O`, 16.6%. For `COc1cc(/C=N/NC(=O)CSc2cc(C)c(Br)cc2C)ccc1O`, the inhibition is 15.9%. Under `COc1ccc(C=NNC(=O)CCCC(=O)NN=Cc2ccc(OC)c(OC)c2)cc1OC` stands 2.12%. Under `COc1ccc(/C=N/NC(=O)CNc2n[nH]c(=O)[nH]c2=O)cc1OC` stands 10.5%; under `COc1cc(/C=N/NC(=O)CCc2c(C)n[nH]c2C)ccc1O`, 3.71%.

For `COc1ccc(/C=N/NC(=O)CCc2n[nH]c(=O)[nH]c2=O)cc1OC`, the inhibition was 4.75%. `COc1cc(/C=N/NC(=O)C(C)Nc2n[nH]c(=O)[nH]c2=O)cc(OC)c1O` (centres undefined): the inhibition was 11.1%. For the compound `COc1cc(/C=N/NC(=O)c2cc(-c3ccccc3)nc3ccccc23)ccc1O`, the inhibition was 21.3%.
